In article PMC10726135, “HNF4α isoforms regulate the circadian balance between carbohydrate and lipid metabolism in the liver”:
Over roughly 18,000 sequences, “log2 normalized intensity” has its median near 0.36; the highest 2% begin near 7.3. Only a selection was taken, and the highest values are over-represented in it overall.

What follows are sequences tested against T1, HNF4alpha8 (COS-7 nuclear extract) (Homo sapiens, UniProt P41235-5 1-452) (assay: protein-binding microarray; COS-7 nuclear extract on double-stranded Agilent 4x180k PBM; binding buffer, salt, pH and temperature not given in the material; high values mean tight binding). Conditions: chain copies: 2; label: 3' end of strand 1 on the slide; dsDNA, one strand shown.
T1 sequence: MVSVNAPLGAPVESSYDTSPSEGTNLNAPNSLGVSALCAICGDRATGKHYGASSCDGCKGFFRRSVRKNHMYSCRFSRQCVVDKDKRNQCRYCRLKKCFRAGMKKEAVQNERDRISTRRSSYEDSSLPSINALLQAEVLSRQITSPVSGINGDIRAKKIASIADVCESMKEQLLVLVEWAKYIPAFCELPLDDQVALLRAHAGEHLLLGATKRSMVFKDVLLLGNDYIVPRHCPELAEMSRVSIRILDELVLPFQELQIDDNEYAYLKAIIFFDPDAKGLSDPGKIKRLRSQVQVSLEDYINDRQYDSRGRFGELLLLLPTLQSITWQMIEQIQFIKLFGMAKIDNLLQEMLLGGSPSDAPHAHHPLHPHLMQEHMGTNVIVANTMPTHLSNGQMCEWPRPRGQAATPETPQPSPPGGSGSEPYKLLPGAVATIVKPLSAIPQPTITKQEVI
Method in brief: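 The binding signal is Agilent software's gProcessedSignal after background correction and normalization. Arrays were a custom Agilent SurePrint G3 4x180k design of double-stranded ~60-nt oligonucleotides with ~44,000 test sequences in quadruplicate, probed with nuclear extracts of COS-7 cells transiently expressing a human HNF4α isoform. Scans were made at 2-µm resolution on an Agilent G2565CA scanner.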
In the case of “GTAGTGGGGAGGGCATGGACTTTGGAATTAGCCTAGGGAGATTAGAGTATCGGTCGA”, the binding signal is reported as 8.06 log2 normalized intensity. For “CTTGGACTTTAACCTTTAGATTACTAGGAAGCCTAGGGAGATTAGAGTATCGGTCGA”, the binding signal was 6.61 log2 normalized intensity. Sequence “TCCTTCTTGCTTAGGATAGGGTCAGTCTTTGCCTAGGGAGATTAGAGTATCGGTCGA” has a binding signal of 2.48 log2 normalized intensity. In the case of “GCAAACCTGCCCTTTGCTCCAGAGGAAGATGCCTAGGGAGATTAGAGTATCGGTCGA”, the binding signal is reported as 3.81 log2 normalized intensity. “GAAACCCTAAACCTGCAAACCTTTGACCTTGCCTAGGGAGATTAGAGTATCGGTCGA” was tested, and the binding signal was 5.96 log2 normalized intensity. Work on “TCCCTGAAGGCCAGGCAGCACAATTTGTGTGCCTAGGGAGATTAGAGTATCGGTCGA” yielded a binding signal of -0.959 log2 normalized intensity. With “AGCAATGTTTCTTGTCCAGGGACTTTGAACGCCTAGGGAGATTAGAGTATCGGTCGA” the binding signal was 6.55 log2 normalized intensity. Work on “CCTAGCCCCACCAAACTGACAGGTTAGACTGCCTAGGGAGATTAGAGTATCGGTCGA” yielded a binding signal of 2.33 log2 normalized intensity. For “AACCTAGCCCCCTTTCCCTTATCTTTGTTAGCCTAGGGAGATTAGAGTATCGGTCGA”, the binding signal was 2.54 log2 normalized intensity. In the case of “TGATAGCCATCTGGTGGACTTTGCTCTGCTGCCTAGGGAGATTAGAGTATCGGTCGA”, the binding signal is reported as 8.15 log2 normalized intensity. For “AGGCTGGGGCCCCATCGACCTTTGCTCCCGGCCTAGGGAGATTAGAGTATCGGTCGA”, the binding signal was 10.5 log2 normalized intensity. Sequence “CTGCCACATTTTTATCCTTTTTTGAAGGTTGCCTAGGGAGATTAGAGTATCGGTCGA” has a binding signal of 2 log2 normalized intensity. Sequence “GGGGCCTAGCTTGTAAAGGGTAATCTGCTTGCCTAGGGAGATTAGAGTATCGGTCGA” has a binding signal of -0.484 log2 normalized intensity. With “GGACAAAGTTCGTGGAAAGTGGAAGAATGGGCCTAGGGAGATTAGAGTATCGGTCGA” the binding signal was 0.952 log2 normalized intensity. With “TTTGTCCCCCACCTGTGAAGATAAGCTGTCGCCTAGGGAGATTAGAGTATCGGTCGA” the binding signal was 3.17 log2 normalized intensity. With “GTGGACTTTGCCTGCCCATCCCGTGGACTCGCCTAGGGAGATTAGAGTATCGGTCGA” the binding signal was 4.49 log2 normalized intensity. Sequence “AGAAGCCACTGCGACCTTTGCCCTCCCTAAGCCTAGGGAGATTAGAGTATCGGTCGA” has a binding signal of 8.33 log2 normalized intensity. “CCTTGGATCTCCTGCACCTGAACTTTGCTCGCCTAGGGAGATTAGAGTATCGGTCGA” gave a binding signal of 6.94 log2 normalized intensity. With “TGGACTTTGATCCTGATGACTGCAGAGCTTGCCTAGGGAGATTAGAGTATCGGTCGA” the binding signal was 6.16 log2 normalized intensity. Sequence “ATGACCTTTGAGCAATAGGAAATGGGAGGGGCCTAGGGAGATTAGAGTATCGGTCGA” has a binding signal of 3.35 log2 normalized intensity. In the case of “ATGCAAAGCCCTGGCTGACCTTTAGCCTGGGCCTAGGGAGATTAGAGTATCGGTCGA”, the binding signal is reported as 7.69 log2 normalized intensity. For “GATCAAGAGGAAGATCTTTTTGATGACTTTGCCTAGGGAGATTAGAGTATCGGTCGA”, the binding signal was 0.895 log2 normalized intensity. Work on “AATGTTTGTAGGGACTTTGACCCCTAAAACGCCTAGGGAGATTAGAGTATCGGTCGA” yielded a binding signal of 9.59 log2 normalized intensity. For “TCTAGATGGGGTTGAGCAGACTAAAGGACTGCCTAGGGAGATTAGAGTATCGGTCGA”, the binding signal was -0.482 log2 normalized intensity. “TCTTTTGACCTTTGCCTCATTCTTATTGCCGCCTAGGGAGATTAGAGTATCGGTCGA” showed a binding signal of 5.61 log2 normalized intensity. “CAGATAATTACCTGGACTCTAGAGCCAGACGCCTAGGGAGATTAGAGTATCGGTCGA” showed a binding signal of 1.75 log2 normalized intensity. With “ACACAGGACTTGATCCAGGGCAAAGGTCATGCCTAGGGAGATTAGAGTATCGGTCGA” the binding signal was 7.91 log2 normalized intensity. “CCTTTCTACTGCCAGCCAGGGCCACCCATCGCCTAGGGAGATTAGAGTATCGGTCGA” showed a binding signal of 0.592 log2 normalized intensity. “CCTGAAGGGTGTTGTGGAATGTGCTTGGACGCCTAGGGAGATTAGAGTATCGGTCGA” was tested, and the binding signal was 2.16 log2 normalized intensity. “GGTTGGCACGCTTAGGGAACAAAGGTCAGTGCCTAGGGAGATTAGAGTATCGGTCGA” showed a binding signal of 7.22 log2 normalized intensity. Work on “TCTCTGGGTCAAAGGTCATCGCACCGGCAGGCCTAGGGAGATTAGAGTATCGGTCGA” yielded a binding signal of 7.54 log2 normalized intensity. Sequence “GACCTTTATATGTCCACCTTATCTAATGCCGCCTAGGGAGATTAGAGTATCGGTCGA” has a binding signal of 2.22 log2 normalized intensity. “AACACAGGTGACCTTTGCTCCGGTTCCCAAGCCTAGGGAGATTAGAGTATCGGTCGA” showed a binding signal of 7.12 log2 normalized intensity. For “AGATTCTTTCTTCCTTTTGAAAAAGTGAGTGCCTAGGGAGATTAGAGTATCGGTCGA”, the binding signal was 0.567 log2 normalized intensity. Sequence “TTCCCTACCCCCTGGGAGTAACCTGCTTGTGCCTAGGGAGATTAGAGTATCGGTCGA” has a binding signal of 2.25 log2 normalized intensity. Sequence “TGCCAGCCCCGAGATAACCCCTCTCCAAGCGCCTAGGGAGATTAGAGTATCGGTCGA” has a binding signal of 4.43 log2 normalized intensity. In the case of “TGCCAAGGAGCCTCTGCAACCTTTGCTCTCGCCTAGGGAGATTAGAGTATCGGTCGA”, the binding signal is reported as 6.62 log2 normalized intensity. Sequence “TGCTTCCAAGTTATGCAGACCTTTGCCCTTGCCTAGGGAGATTAGAGTATCGGTCGA” has a binding signal of 7.7 log2 normalized intensity. “TACAGGCGTGAGCCACCGCGCCCCGCCCCCGCCTAGGGAGATTAGAGTATCGGTCGA” showed a binding signal of 6.17 log2 normalized intensity. Work on “CCTGCACACCTGCCTTTGATCAGGGACCTTGCCTAGGGAGATTAGAGTATCGGTCGA” yielded a binding signal of 1.97 log2 normalized intensity. “TGTCCTGTGATTAAGGTCAATGGGAAACTAGCCTAGGGAGATTAGAGTATCGGTCGA” gave a binding signal of 1.05 log2 normalized intensity. “CTTGGCTGTGTCCCTTGACCAAAGGTCACTGCCTAGGGAGATTAGAGTATCGGTCGA” was tested, and the binding signal was 7.67 log2 normalized intensity. For “AGTCCATGTGTTAAATAATAACACTCCCATGCCTAGGGAGATTAGAGTATCGGTCGA”, the binding signal was -0.441 log2 normalized intensity. “CAAGAGTGACCTTTGCTCCAGTTCCCAATAGCCTAGGGAGATTAGAGTATCGGTCGA” was tested, and the binding signal was 6.59 log2 normalized intensity.
